About 83,000 compounds went through this panel and 20% of them were active in at least one assay; those are over-represented in the sample as a whole.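 Activity criterion: percent growth below 10, measured after cells in 96-well plates were exposed to a single compound concentration for 48 hours.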 Calls of active or inactive are those of the source.
Tests used:
Test in all cases: NCI-60 one-dose screen, 48 h (100 = growth as untreated, 0 = no growth, -100 = all killed)
Conditions in all cases: 10 µM unless noted
[1] = system: RPMI-8226 leukemia
[2] = system: OVCAR-8 ovarian
[3] = system: OVCAR-5 ovarian
[4] = system: OVCAR-4 ovarian
[5] = system: SK-OV-3 ovarian
[6] = system: IGROV1 ovarian
[7] = system: OVCAR-3 ovarian
[8] = system: HS 578T breast
[9] = system: NCI/ADR-RES ovarian
[10] = system: T-47D breast
[11] = system: BT-549 breast
[12] = system: MDA-MB-435 melanoma
[13] = system: SW-620 colon
[14] = system: MCF7 breast
[15] = system: HCT-116 colon
[16] = system: HCC-2998 colon
[17] = system: KM12 colon

Measured: growth

CC1(C)[C@@H](O)CC[C@]2(C)[C@H]3CC[C@@H]4[C@H]5[C@H](c6cn(-c7ccccc7)nn6)CC[C@]5(CO)CC[C@@]4(C)[C@]3(C)CC[C@@H]12
inactive: [1] 73.2% | [2] 85.2% | [3] 118% | [4] 98.3% | [5] 103% | [6] 119% | [7] 88.2% | [8] 94.6% | [9] 80.9% | [10] 63.9% | [11] 80% | [12] 93.9% | [13] 94.3% | [14] 52.8% | [15] 94.4% | [16] 110% | [17] 88%

CN(C)C(CNc1oc(-c2cccc3ccccc23)nc1C#N)c1ccco1 (stereo not drawn)
inactive: [1] 87.8% | [2] 96.4% | [3] 94.6% | [4] 83.2% | [5] 104% | [6] 95.7% | [7] 96.2% | [8] 89.6% | [9] 94.8% | [10] 72% | [11] 91.4% | [12] 97.4% | [13] 103% | [14] 87.8% | [15] 89.3% | [16] 105% | [17] 97.4%

Cc1cc(Cl)cc(CN(Cc2ccccc2)Cc2c(O)ccc3ccccc23)c1O
inactive: [1] 87.4% | [2] 98.5% | [3] 116% | [4] 105% | [5] 97.2% | [6] 94.7% | [7] 91.7% | [8] 102% | [9] 96.5% | [10] 89.5% | [11] 99% | [12] 112% | [13] 105% | [14] 85% | [15] 111% | [16] 91.5% | [17] 99.9%

O=[N+]([O-])c1ccc(N=Nc2c(O)c(N=Nc3cc([N+](=O)[O-])cc([N+](=O)[O-])c3O)cc(N=Nc3cc(S(=O)(=O)O)cc4cc(S(=O)(=O)O)cc(O)c34)c2O)cc1
inactive: [1] 102% | [2] 108% | [3] 104% | [4] 98.4% | [5] 96.2% | [6] 108% | [7] 104% | [8] 101% | [9] 103% | [10] 109% | [11] 104% | [12] 107% | [13] 108% | [14] 99.6% | [15] 80.9% | [16] 104% | [17] 103%

C=C1C(=O)O[C@H]2[C@H]1CC/C(COC(=O)CCCCCCCCC(=O)OC/C1=C/CC[C@@]3(C)O[C@H]3[C@H]3OC(=O)C(=C)[C@@H]3CC1)=C\CC[C@@]1(C)O[C@@H]21
inactive: [2] 10.2% | [3] 28.9% | [4] 29% | [5] 86.9% | [8] 10.3% | [16] 44.2% | [17] 20.2%
active: [1] -6.37% | [6] -19.2% | [7] 2.11% | [9] 2.99% | [10] -27.3% | [11] 2.59% | [12] 8.17% | [13] 2.58% | [14] -37% | [15] -62.7%

CCSc1nc(Cl)c(C#N)c(-c2ccc(F)cc2)n1
inactive: [1] 88.3% | [2] 90.2% | [3] 97.7% | [4] 97.8% | [5] 99.7% | [6] 98.9% | [7] 98% | [8] 91.6% | [9] 102% | [10] 90% | [11] 103% | [12] 91.8% | [13] 93.3% | [14] 85.1% | [15] 91.8% | [16] 102% | [17] 97.9%

CNS(=O)(=O)c1cccc(-c2ccc3c4c(n(C)c(=O)c3c2)-c2ccccc2C4=O)c1
inactive: [1] 30.5% | [2] 43.9% | [3] 95.2% | [4] 92.1% | [5] 71.8% | [6] 60.8% | [7] 82.6% | [8] 94.5% | [9] 70.7% | [10] 47% | [11] 76.6% | [12] 74.5% | [13] 46.4% | [14] 18.5% | [15] 36.4% | [16] 90.6% | [17] 40.7%

CN(C)c1ccc(-c2ccc3[nH]c(=O)nc(-c4ccc(F)cc4)c3c2)cn1
inactive: [1] 46.9% | [2] 43.5% | [3] 79.9% | [4] 66.5% | [5] 36.2% | [6] 53.8% | [8] 28.5% | [9] 51.7% | [10] 36.6% | [11] 40.6% | [13] 29.8% | [14] 29.4% | [15] 22.2% | [16] 84.3% | [17] 31.5%
active: [7] 6.67% | [12] 2.63%

COc1ccc(C(=O)c2cc(F)c(F)c(OC)c2F)cc1OC(=O)CCl
inactive: [1] 37.2% | [2] 51.1% | [3] 103% | [4] 81.7% | [5] 45.9% | [6] 43.7% | [7] 13.7% | [8] 65.4% | [9] 14.3% | [10] 44.1% | [11] 36.3% | [13] 20.6% | [14] 19.2% | [15] 20.5% | [16] 79.5% | [17] 31.1%
active: [12] -27.7%

COc1ccc(-c2nc(C#N)c(NCC(c3ccco3)N3CCCC3)o2)cc1 (stereo not drawn)
active: [12] -23.5%
inactive: [1] 24.2% | [2] 45.1% | [3] 69% | [4] 52.6% | [5] 30.4% | [6] 56.5% | [7] 22% | [8] 39.4% | [9] 10.2% | [10] 51.6% | [11] 66.7% | [13] 27.3% | [14] 19.6% | [15] 27% | [16] 67% | [17] 33.8%

COc1ccc(NC(=O)c2ccc(Nc3ncnc4[nH]c(C)c(C)c34)cc2)cc1
inactive: [1] 111% | [2] 98.9% | [3] 108% | [4] 126% | [5] 109% | [6] 110% | [7] 103% | [8] 113% | [9] 103% | [10] 89.2% | [11] 99.1% | [12] 108% | [13] 102% | [14] 100% | [15] 106% | [16] 104% | [17] 103%

COc1ccc2[nH]c(=O)c(/C=C/C(=O)c3ccccc3OC)cc2c1
inactive: [3] 12.1% | [4] 50.8% | [6] 14.5% | [9] 10.4% | [11] 18.9% | [14] 10% | [15] 16% | [16] 23.1%
active: [1] 5.61% | [2] 1.18% | [5] 6.12% | [7] 8.25% | [8] 8.33% | [10] -2.02% | [12] -10% | [13] 8.4% | [17] 4.37%

COc1ccc2c(c1)C1(C(=O)N2)C(C#N)=C(c2ccccc2)Nc2c1c(-c1ccccc1)nn2-c1ccccc1 (stereo not drawn)
inactive: [1] 67.6% | [3] 83.1% | [5] 78.8% | [6] 49.6% | [8] 40% | [9] 92.7% | [10] 63.4% | [11] 84.5% | [12] 55.3% | [14] 18.1% | [16] 58.1% | [17] 39.7%
active: [2] -10.9% | [4] -1.01% | [7] -69.2% | [13] 8.54% | [15] 4.04%

NC(N)=NC(N)=Nc1cc2ccccc2c2ccccc12
active: [1] -15.4% | [14] 2.2% | [15] -44.5%
inactive: [2] 45% | [3] 57.3% | [4] 45.8% | [5] 59.8% | [6] 17.2% | [7] 63.2% | [8] 46.5% | [9] 80.4% | [10] 30.2% | [11] 36.1% | [12] 68.9% | [13] 22.9% | [16] 26.2% | [17] 47%

From PubChem BioAssay (NCI)
